For 10 molecules, Potency, outcome and activity, negative = inhibition results are on record in PubChem BioAssay (NCATS).

Assay [1] has as its target Metallo-beta-lactamase type 2 (Klebsiella pneumoniae) (UniProt C7C422). Nature of the assay: qHTS to identify inhibitors of the New Delhi Metallo-beta-lactamase (NDM): assay validation screen against the NCATS LOPAC Collection (AID 1794843). Note: % is set by controls: 0 for no effect and ±100 for the full control effect. An outline of the steps: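 Absorbance at 485 nm from nitrocefin turnover (50 uM solution added), read at plateau, gives the read-out. Compounds in DMSO were incubated first with 2 nM final NDM-1 in pH 7.0 HEPES buffer containing 1 uM ZnSO4 and 0.01% Tween20.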
(In general: In qHTS, concentration-response curves come from the screen itself.)

Assay [2] deals with Glutathione peroxidase 1 (Homo sapiens) (UniProt P07203). Nature of the assay: Primary qHTS Assay for Inhibitors of Recombinant Selenoprotein Glutathione Peroxidase 1 (GPX1) (AID 1845191). For activity, negative = inhibition: % is set by controls: 0 for no effect and ±100 for the full control effect. Note: nearly all actives have a fitted effect of over 65% in size. Note: potency is the fitted concentration of half-maximal effect. Put shortly:
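NADPH consumption tracked by fluorescence at 340/450 nm between t=0 and t=15 min, room temperature. Final mix: 10 nM GPX1, 100 nM glutathione reductase, 1 mM GSH, 0.5 mM NADPH, 0.5 mM cumene hydroperoxide, 0.01% BSA; 30 min compound–enzyme preincubation.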

Assay [3] addresses Phospholipid hydroperoxide glutathione peroxidase GPX4 (Homo sapiens) (UniProt P36969). Nature of the assay: Primary qHTS Assay for Inhibitors of Recombinant Selenoprotein Glutathione Peroxidase 4 (GPX4) (AID 1845192). Note: nearly all actives have a fitted effect of over 65% in size. The following applies: outcome: dose series up to 50 µM unless noted. An outline of the steps: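 NADPH consumption followed by fluorescence at 340/450 nm, t=0 and after 15 min at room temperature. Reaction started with cumene hydroperoxide (0.5 mM final) after 30 min compound–GPX4 preincubation; final 200 nM GPX4, 100 nM GR, 1 mM GSH, 0.5 mM NADPH.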

The nature of assay [4]: qHTS profiling for inhibitors of Plasmodium falciparum proliferation (AID 504749).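 Note: 0% = DMSO vehicle and full inhibition = artemisinin control; nearly all actives have a fitted effect of over 60% in size.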 The following applies: P. falciparum in erythrocytes, SYBR Green DNA, 72 h. An outline of the steps:
(§1)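 SYBR Green fluorescence of parasite DNA, read after lysis and overnight dark incubation, measured growth over 72 h in erythrocyte culture at 0.3% parasitemia and 2.5% hematocrit. Data normalised to DMSO and 0.29 uM artemisinin, with plate-drift correction.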

For a further assay, the system named is 3D7. The assay is described as above. The settings on record: P. falciparum in erythrocytes, SYBR Green DNA, 72 h; series mostly up to 28.7 µM. Put shortly:
as §1

The subject of the next assay is 7G8. The description is as above. The following applies: P. falciparum in erythrocytes, SYBR Green DNA, 72 h; series mostly up to 28.7 µM. An outline of the steps:
as §1

The test system of a further assay is AA1029. The assay is described as above. The settings on record: P. falciparum in erythrocytes, SYBR Green DNA, 72 h; series mostly up to 28.7 µM. Put shortly:
as §1

For the next assay, the system named is AS120. The description is as above. The settings on record: P. falciparum in erythrocytes, SYBR Green DNA, 72 h; series mostly up to 28.7 µM. Put shortly:
as §1

The test system of a further assay is ATS189. The assay is described as above. The following applies: P. falciparum in erythrocytes, SYBR Green DNA, 72 h; series mostly up to 28.7 µM. An outline of the steps: as §1
Another assay concerns ATS95. Described as above. The settings on record: P. falciparum in erythrocytes, SYBR Green DNA, 72 h; series mostly up to 28.7 µM. Put shortly: as §1
The subject of another assay is C2A. The assay is described as above. The following applies: P. falciparum in erythrocytes, SYBR Green DNA, 72 h; series mostly up to 28.7 µM. Put shortly: as §1
The next assay relates to CP185. Described as above. The following applies: P. falciparum in erythrocytes, SYBR Green DNA, 72 h; series mostly up to 28.7 µM. Put shortly: as §1
Another assay relates to CP191. The assay is described as above. The following applies: P. falciparum in erythrocytes, SYBR Green DNA, 72 h; series mostly up to 28.7 µM. Put shortly:
as §1

In a further assay the test system is CP192. The assay is described as above. The following applies: P. falciparum in erythrocytes, SYBR Green DNA, 72 h; series mostly up to 28.7 µM. Put shortly:
as §1

For a further assay, the system named is CP194. The assay is described as above. The following applies: P. falciparum in erythrocytes, SYBR Green DNA, 72 h; series mostly up to 28.7 µM. Put shortly: as §1
[5] abbreviates: at 28.7 µM (top of the series), parasite line A.
Where [6] appears, read: at 28.7 µM (top of the series), parasite line B.

Records with an inconclusive call do not appear. The source made the active and inactive calls. Calls come from the whole dose curve; as a rule, active = well fitted curve in the direction sought with a large enough effect; inconclusive = small, poorly fitted or top-dose-only effect, or another doubt; inactive = no such curve, though single readings can be large; an effect the other way counts as inactive or inconclusive.

Chain of Phospholipid hydroperoxide glutathione peroxidase GPX4 (Homo sapiens) (P36969 whole entry, looked up): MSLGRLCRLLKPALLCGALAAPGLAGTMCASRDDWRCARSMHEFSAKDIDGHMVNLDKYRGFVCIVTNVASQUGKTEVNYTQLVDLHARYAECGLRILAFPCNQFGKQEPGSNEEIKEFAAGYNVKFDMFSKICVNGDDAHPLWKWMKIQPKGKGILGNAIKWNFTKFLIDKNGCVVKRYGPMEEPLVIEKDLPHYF
Chain of Glutathione peroxidase 1 (Homo sapiens) (P07203 whole entry, looked up): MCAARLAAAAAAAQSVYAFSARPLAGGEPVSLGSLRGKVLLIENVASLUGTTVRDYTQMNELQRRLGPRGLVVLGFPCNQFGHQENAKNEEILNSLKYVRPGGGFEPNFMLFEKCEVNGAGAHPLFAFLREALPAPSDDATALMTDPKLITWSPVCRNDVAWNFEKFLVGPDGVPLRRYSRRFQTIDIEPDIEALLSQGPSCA
Chain of Metallo-beta-lactamase type 2 (Klebsiella pneumoniae) (C7C422 whole entry, looked up): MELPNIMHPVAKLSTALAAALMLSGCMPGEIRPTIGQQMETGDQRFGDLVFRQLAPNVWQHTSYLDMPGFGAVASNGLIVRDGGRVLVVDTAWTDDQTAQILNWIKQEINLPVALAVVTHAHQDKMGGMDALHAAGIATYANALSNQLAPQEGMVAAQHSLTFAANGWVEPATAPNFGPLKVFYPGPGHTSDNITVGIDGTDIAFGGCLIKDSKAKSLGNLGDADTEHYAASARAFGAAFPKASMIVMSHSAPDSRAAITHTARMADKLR

Turning to `Cc1nnc(SCC2=C(C(=O)O)N3C(=O)[C@@H](NC(=O)Cn4cnnn4)[C@H]3SC2)s1`, the Potency result (in assay [1]; in the assay with 3D7; with 7G8; in the assay on AA1029; with AS120; in the assay on ATS189) was “inactive” in each case. Besides, the Potency result in the assay with ATS95, with C2A, with CP185, with CP191, with CP192 and in the assay on CP194 was “inactive” throughout. The Potency in [2] is 20.2 µM (active). Further, the outcome in assay [3] was inactive. The activity, negative = inhibition in [4] (setting [5]) was 11.1% (inactive); in assay [4] (setting [6]) it was 2.94% (inactive).
With `COc1cc(Cc2cnc(N)nc2N)cc(OC)c1OC`, the Potency entry in assay [1] is “inactive”.
Turning to `NC(=O)c1cn(Cc2c(F)cccc2F)nn1`, the Potency result (in assay [1]; in assay [2]; with 3D7; in the assay on 7G8; in the assay with AA1029; in the assay with AS120) was “inactive” in each case. Also, the Potency entry in the assay with ATS189, in the assay with ATS95, in the assay with C2A, with CP185, in the assay on CP191 and with CP192 was “inactive” in each case. In the assay on CP194, the Potency entry was “inactive”. Further, in assay [3], the outcome was inactive. Further, the activity, negative = inhibition in assay [4] (setting [5]) was 14.6% (inactive); in assay [4] (setting [6]) it was 0.958% (inactive).
Turning to `CC(=O)Oc1cc(C(C)C)c(OCCN(C)C)cc1C`, the Potency result (in assay [1]; in assay [2]; with 3D7; in the assay on 7G8; in the assay with AA1029; in the assay with AS120) was “inactive” throughout. The Potency result in the assay with ATS189, in the assay on ATS95, with C2A, in the assay on CP185, in the assay with CP191 and in the assay with CP192 was “inactive” in each case. For the same molecule, the Potency result in the assay with CP194 is “inactive”. Also, in [3], the outcome was inactive. Moreover, the activity, negative = inhibition in assay [4] (at 12.8 µM (top of the series), parasite line A) is 4.04% (inactive); in assay [4] (at 12.8 µM (top of the series), parasite line B), -3.15% (inactive).
With `CCc1c(C)[nH]c2c1C(=O)C(CN1CCOCC1)CC2` (stereo not drawn), the Potency result in assay [1] and in [2] was “inactive” in each case.
`CC(C)(C)NCC(O)c1cc(O)cc(O)c1` (stereo not drawn): the Potency result in assay [1] was “inactive”.
On to `CCn1ccnc1CC1COc2ccccc2O1` (stereo not drawn), for which the Potency entry (in assay [1]; in assay [2]; with 3D7; with 7G8; in the assay with AA1029; with AS120) was “inactive” throughout. Moreover, the Potency entry with ATS189, in the assay with ATS95, in the assay with C2A, in the assay with CP185, in the assay with CP191 and in the assay on CP192 was “inactive” in each case. Moreover, the Potency result with CP194 was “inactive”. Further, in assay [3], the outcome was inactive. Moreover, the activity, negative = inhibition in assay [4] (setting [5]) is 10.6% (inactive); in assay [4] (setting [6]), 1.07% (inactive).
For the molecule `O=C(O)CN(CCOCCOCCN(CC(=O)O)CC(=O)O)CC(=O)O`, the Potency entry (in [1]; in assay [2]; with 3D7; in the assay on 7G8; in the assay with AA1029; with AS120) was “inactive” each time. Also, the Potency result in the assay with ATS189, with ATS95, in the assay with C2A, with CP185, with CP191 and with CP192 was “inactive” throughout. In the assay on CP194, the Potency entry is “inactive”. In addition, in [3], the outcome was inactive. Also, the activity, negative = inhibition in [4] (setting [5]) was 8.03% (inactive); in assay [4] (setting [6]) it was 13.7% (inactive).
Regarding `CCn1nc(C(=O)O)c(=O)c2cc3c(cc21)OCO3`, the Potency result in assay [1] and in assay [2] was “inactive” throughout. Further, in [3], the outcome was inactive.
On to `Cc1ccc(=O)n(-c2ccccc2)c1`, for which the Potency entry (in [1]; in assay [2]; with 3D7; with 7G8; with AA1029; in the assay with AS120) was “inactive” in each case. The Potency result in the assay on ATS189, in the assay on ATS95, in the assay with C2A, in the assay on CP185, in the assay with CP191 and in the assay with CP192 was “inactive” each time. Also, the Potency result with CP194 was “inactive”. Also, in [3], the outcome was inactive. In addition, the activity, negative = inhibition in assay [4] (setting [5]) was 12.4% (inactive); in assay [4] (setting [6]), 18.6% (inactive).
